Source: PubChem BioAssay (NCI)
Compounds without any hit were thinned out: in the full panel of roughly 79,000, 15% have a hit. No stated cut-off is given here; in the data, active means growth inhibition above about 70%; inactive means the rest.

What was measured:
[1] = NCI Yeast Anticancer Drug Screen. Data for the rad50 strain (AID 155);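 further: 0% = growth of vehicle-only cultures of the same strain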; settings: S. cerevisiae rad50 strain growth inhibition, active compounds read high; at 50.0 µM unless noted
Method in brief: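 Growth of the mutant yeast was measured after compound exposure and referenced to vehicle-treated cultures.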

[2] = NCI Yeast Anticancer Drug Screen. Data for the mec2-1 strain (AID 157); settings: S. cerevisiae mec2-1 strain, active compounds read high; at 50.0 µM unless noted
Method in brief: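 Mutant yeast (mec2-1) grown with compound; growth inhibition relative to vehicle control reported.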

[3] = NCI Yeast Anticancer Drug Screen. Data for the sgs1 mgt1 strain (AID 161);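 further: 0% = growth of cultures given vehicle only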; settings: S. cerevisiae sgs1 mgt1 strain, active compounds read high; at 50.0 µM unless noted
Method in brief: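 This yeast growth screen uses a strain with defined DNA-repair lesions; compound-treated growth is compared with vehicle-treated growth.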

[4] = NCI Yeast Anticancer Drug Screen. Data for the cln2 rad14 strain (AID 165);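 further: 0% = growth equal to vehicle treated cultures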; settings: S. cerevisiae cln2 rad14 strain, active compounds read high; at 50.0 µM unless noted
Method in brief: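 Readout is yeast growth inhibition versus vehicle-treated controls, using a strain with cln2 and rad14 alterations exposed to compound.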

[5] = NCI Yeast Anticancer Drug Screen. Data for the bub3 strain (AID 167); settings: S. cerevisiae bub3 mutant strain, active compounds read high; at 50.0 µM unless noted
Method in brief: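 Whole-cell yeast assay. The mutant strain was incubated with compounds, and growth inhibition was determined by comparison with vehicle-treated cells.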

[6] = NCI Yeast Anticancer Drug Screen. Data for the mlh1 rad18 strain (AID 175); settings: S. cerevisiae mlh1 rad18 strain growth inhibition, active compounds read high; at 50.0 µM unless noted
Method in brief: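 Genetically defined yeast (DNA repair-deficient) exposed to compounds; growth inhibition determined relative to vehicle.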

Measured: growth inhibition

O=C(O)CCC1NCCCO1 (stereo not given)
inactive: [1] 1.85% | [2] 3% | [3] 3.7% | [4] -35.1% | [5] -4.15% | [6] 0.75%

O=C1CCCC/C1=C/C=C/c1ccccc1
inactive: [1] 10.1% | [2] 21.8% | [3] 23.1% | [4] -33.5% | [5] -29.9% | [6] 6.75%

Cc1cc(S(=O)(=O)Nc2nc(N)nc(N3N=CCC3C)n2)c(SCC(=O)O)cc1Cl (stereo not given)
inactive: [1] -16% | [2] 6.25% | [3] 4.7% | [4] -7% | [5] -1.55% | [6] 2.1%

Cc1cccc(C)c1NC(=O)c1c(Cl)c(Cl)c(Cl)c(Cl)c1C(=O)O
inactive: [1] -25.9% | [2] 11.8% | [3] -15.7% | [4] -20% | [5] 4.55% | [6] -18.2%

O=C1NC(=O)C2(CCCC2)N1
inactive: [1] -9.4% | [2] 8.05% | [3] 2.8% | [4] -74% | [5] 7.45% | [6] -37.9%

CCOC(=O)c1ccc(N(CCO)CCO)cc1
inactive: [1] 3.45% | [2] 12.4% | [3] 5.45% | [4] -94.2% | [5] 32.5% | [6] 13.7%

COc1ccc(OC)c(/C=N\NC(=O)N/N=C/c2cc(OC)ccc2OC)c1
inactive: [1] -9.4% | [2] -20.6% | [3] 11.3% | [4] -2.05% | [5] 22.8% | [6] -3.9%

Cc1ccc2nc(-c3ccc(NC(=O)c4ccc(N)cc4)c(S(=O)(=O)O)c3)sc2c1
inactive: [1] 1.9% | [2] 4.7% | [3] -25.9% | [4] -22% | [5] -16.4% | [6] -8.85%

Cc1cccc(CO)c1NC(=O)NCCCl
inactive: [1] -0.4% | [2] -12.2% | [3] -4.55% | [4] -32.2% | [5] -17.9% | [6] 3.25%

OC(CN1CCCCC1)c1cc(-c2ccccc2)no1 (stereo not given)
inactive: [1] 31.8% | [2] 11.6% | [3] 33.5% | [4] 24.6% | [5] 23.6% | [6] 16.4%

CC1(C)C2CCC3(C2)CS(=O)(=O)N2OC231 (stereo not given)
inactive: [1] 6.55% | [2] -35.9% | [3] -31.1% | [4] -20.1% | [5] -26.9% | [6] -9.7%

COc1ccc(-c2cc(-c3ccco3)c(C#N)c(=O)[nH]2)cc1
inactive: [1] 3.95% | [2] 6.2% | [3] 14.2% | [4] 14.2% | [5] 8.65% | [6] 27.3%

CC(C)c1cccc(C(C)C)c1NC(=O)N1CCCCC1
inactive: [1] 4.8% | [2] -16.2% | [3] 0.05% | [4] 3.85% | [5] -1.65% | [6] 10.2%

COc1cc(C2c3cc4c(cc3OC(NN=C(C)C)C2C)OCO4)cc(OC)c1O (stereo not given)
inactive: [1] 14.2% | [2] 1.7% | [3] 9.65% | [4] 4.5% | [5] 12.8% | [6] 10.9%

COc1ccc2oc3c(OC)c(OC)c(OC)cc3c(=O)c2c1
inactive: [1] -11.3% | [2] -21.6% | [3] -4.95% | [4] 6% | [5] 12.6% | [6] -15.8%

CC(C)=C1C2CCC1C(CO)C2CO (stereo not given)
inactive: [1] 4.95% | [2] -8.45% | [3] -13.5% | [4] -102% | [5] -2.4% | [6] -15.7%

COC(=O)CC1(C(=O)OC)NC(=O)c2cc(OC)c(Cl)cc2N1 (stereo not given)
inactive: [1] -4.2% | [2] 7.6% | [3] -7.1% | [4] 13.6% | [5] -4.9% | [6] -19.6%

O=C(CCS(=O)(=O)CCC(=O)c1ccc2ccccc2c1)c1ccc2ccccc2c1
inactive: [1] -66.8% | [2] -13.2% | [3] -2.4% | [4] -35.3% | [5] 0.25% | [6] -52.5%

COc1cccc(N2C(=O)C3c4[nH]c5ccccc5c4C4c5ccccc5CCC4C3C2=O)c1 (stereo not given)
inactive: [1] -0.1% | [2] 4.4% | [3] 5.05% | [4] 2.95% | [5] -0.6% | [6] 20.9%

C#CCC(C(=O)OC)N(CC)CC (stereo not given)
inactive: [1] 25.6% | [2] -21.9% | [3] 41.4% | [4] 0.55% | [5] 46.1% | [6] 33.7%

Nc1c(C(=O)O)ccc(O)c1O
inactive: [1] 28.9% | [2] 20.5% | [3] 32.2% | [4] 7.95% | [5] 0.95% | [6] 9.8%

Cn1ccn(C2CCCCC2)c1=O
inactive: [1] 3.35% | [2] 5.1% | [3] -0.25% | [4] -12.3% | [5] 35% | [6] 7.95%

CCCCCCCC[Si](c1ccccc1)(c1ccccc1)c1ccccc1
inactive: [1] 3.15% | [2] 22% | [3] 3.85% | [4] -9.8% | [5] -2.2% | [6] 10.4%

Cc1cn(C2CC(ON)C(CO)O2)c(=O)[nH]c1=O (stereo not given)
inactive: [1] -8.1% | [2] -1.15% | [3] 23.2% | [4] 13.9% | [5] 6.25% | [6] -48%

S=c1nc[nH]c2[nH]cc(Br)c12
inactive: [1] 11.6% | [2] -6.55% | [3] 2.5% | [4] -4.7% | [5] 3.75% | [6] 11.8%

COc1cc(CCCC(C(=O)O)C(=O)O)cc(OC)c1OC
inactive: [1] 14.2% | [2] -13.3% | [3] -11.9% | [4] 15.8% | [5] -0.9% | [6] 11.7%

CC(=O)OC1CCC2(C)C(C1)C(=O)OC1C2CCC2(C)C(C(C)CCCC(C)C)CCC12 (stereo not given)
inactive: [1] 27.4% | [2] 3.55% | [3] 2.75% | [4] -12.7% | [5] -3.85% | [6] 23.4%

O=C(O)CC1NC(/C(=C/c2ccccc2O)NC(=O)c2ccccc2)OC1=O (stereo not given)
inactive: [1] -1.5% | [2] -5.85% | [3] 15.5% | [4] -5.95% | [5] 15.2% | [6] -28.7%

CN(C1=CC(=O)c2ccccc2C1=O)C1CCCCC1
inactive: [1] 14.1% | [2] 49.5% | [3] 37.4% | [4] -7.05% | [5] 63% | [6] 42.2%

N=c1oc(-c2ccccc2)cc2ccccc12
inactive: [1] 29.8% | [2] -9.4% | [3] -12.3% | [4] -45.8% | [5] 15.6% | [6] 11.7%

O=S1(=O)C(c2ccccc2)=C1c1ccccc1
inactive: [1] -6.95% | [2] 6.55% | [3] 8.6% | [4] 24.6% | [5] -11.7% | [6] 17.6%

COc1ccc(NS(=O)(=O)c2ccc(NC(CNC(C)S(=O)(=O)O)S(=O)(=O)O)cc2)cc1 (stereo not given)
inactive: [1] 18.1% | [2] 5.75% | [3] 29.3% | [4] 52.5% | [5] -0.85% | [6] 36.5%

Nc1ncnc2c1ncn2CC(O)CN(CCO)CCO (stereo not given)
inactive: [1] 13.1% | [2] 7.95% | [3] -3.7% | [4] 8.2% | [5] -10.8% | [6] 18.6%

CCCCSCC(N)CO (stereo not given)
inactive: [1] 9.05% | [2] 5.2% | [3] 10.7% | [4] -34.2% | [5] 0.55% | [6] 1.75%

CCC(CC)C(=O)NCCNC(=O)C(CC)CC
inactive: [1] 5.45% | [2] -0.9% | [3] 14.2% | [4] -30.1% | [5] -10.6% | [6] -17.2%

CCCCCCC(CCN(C)C)(C(C)=O)c1ccccc1 (stereo not given)
inactive: [1] -3.3% | [2] 3.7% | [3] 1.05% | [4] -3.5% | [5] 6.85% | [6] 11.1%

CCC(C)(C)c1ccc(C(=O)OC)o1
inactive: [1] 4.1% | [2] 16.2% | [3] -5.55% | [4] -13.3% | [5] -7.3% | [6] -13.8%

CC(=O)Oc1ccc2c(c1)CCC2
inactive: [1] 9.85% | [2] 12.8% | [3] 1.4% | [4] 8.25% | [5] 15.1% | [6] 0.1%

O=C(O)c1cc(Cl)c2ccccc2c1O
inactive: [1] 46.8% | [2] 45.8% | [3] 46.8% | [4] 31.6% | [5] 42.1% | [6] 33.1%

CCCCC/C(C=O)=C\c1ccccc1
inactive: [1] 38.5% | [2] 15.8% | [3] 39.5% | [4] -12.2% | [5] 18% | [6] 38%
